# PubChem BioAssay
# Unmarked numbers belong to inactive results. No rule for the calls is given here.
# Experiment: blockers of DNA damage checkpoint Chk1 activation – imaging, HeLa, hydroxyurea, phospho-Chk1 nuclear intensity, primary screen (AID 1187); also: test concentration not given here
# Details: hydroxyurea-induced phospho-Chk1 immunofluorescence imaging, higher = more signal
row,SMILES,z-score
1,COc1ccc([Si](C)(C)[C@@H]2[C@@H](CCO)O[C@]3(C(=O)N(Cc4ccc(NC(=O)[C@H](C)O)cc4)c4ccccc43)[C@H]2C)cc1,-1.27
2,O=C(NCc1ccccc1)[C@@]1(CCS(=O)(=O)c2ccccc2)COC(c2ccc(OCCCO)cc2)=N1,-0.464
3,C=C(C)[C@@H]1CC=C(C(O)C2C=CC3C(=O)NC(=O)C3N2Nc2ccccn2)CC1 (some centres not stated),-0.126
4,CCOC(=O)[C@H]1C/C=C/C[C@H](C(=O)OCC)C(=O)O[C@H]2[C@@H](OC)O[C@H](CO)[C@@H](OC(=O)Nc3ccc(Br)cc3)[C@@H]2OC1=O,-0.26
5,C=CCC(OC(C)=O)[C@@H]1[C@@H](N(Cc2ccc(-c3ccccc3)cc2)C(=O)c2ccc(C)cc2)c2cc(OCCCO)ccc2N1C(=O)c1ccc(-c2ccccc2)cc1 (some centres not stated),0.582
6,C=CC[C@]1(C(=O)O)N=C(c2ccc(OCCCO)cc2)O[C@H]1c1ccccc1N=[N+]=[N-],0.144
7,CN(C)CCCC[C@@H]1NC(=O)[C@@H]2C[C@H](C(=O)NCCCCCNC(=O)CS)[C@H](c3ccc(O)cc3)N2C1=O,-0.456
8,C=CC[C@]1(C(N)=O)N=C(c2ccc(OCCCO)cc2)O[C@H]1c1ccccc1CN=[N+]=[N-],0.168
9,C[C@H]1NC(=O)[C@@H](C)NC(=O)[C@@]23C(=O)N[C@@H](Cc4ccccc4)C2[C@H](C)[C@@]2(C)O[C@H]2C3/C=C/C/C=C\CNC1=O (some centres not stated),0.412
10,C[C@]1(C(=O)NCCN2CCOCC2)c2ccccc2C(=O)N(Cc2ccccc2)[C@H]1c1ccc(CO)cc1,0.0648
11,C[C@@H]1NC(=O)[C@H](Cc2ccccc2)NC(=O)[C@@]23C(=O)N[C@@H](Cc4ccccc4)C2[C@H](C)[C@@]2(C)O[C@H]2C3/C=C/C/C=C\CNC1=O (some centres not stated),0.374
12,Cc1cc(C)c(C(O)C2C=CC3C(=O)N(C)C(=O)C3N2N2CCCCC2)c(C)c1 (configuration not stated),-0.224
13,CCCNC(=O)[C@@]1(Sc2ccc(C)cc2)CC(=O)N(Cc2ccccc2Cl)[C@@H]1c1ccc(CO)cc1,-0.365
14,Cc1ccc(S[C@]2(C(=O)NC3CC3)CC(=O)N(Cc3cc(C(F)(F)F)cc(C(F)(F)F)c3)[C@@H]2c2ccc(CO)cc2)cc1,-0.0725
15,COC(=O)C[C@H]1O[C@]2(C(=O)N(Cc3ccccc3)c3ccc(I)cc32)[C@@H](C)[C@@H]1[Si](C)(C)c1ccc(OC)cc1,-0.584
16,O=C(NCC(O)CO)[C@]1(Cc2ccccc2)N=C(c2ccc(OCCCO)cc2)O[C@@H]1c1ccccc1 (some centres not stated),-0.655
17,CCOC(=O)C[C@H]1[C@H](OC(=O)Cc2ccc3c(c2)OCO3)[C@@H](NC(=O)CC(C)C)c2cc(OCCCO)ccc2N1C(=O)c1ccccc1,-0.321
18,COc1ccc([Si](C)(C)[C@H]2[C@H](CCO)O[C@@]3(C(=O)N(Cc4ccc(N5CCCCC5=O)cc4)c4ccccc43)[C@@H]2C)cc1,-0.167
19,COc1ccc(CCN2C(=O)[C@@]3(c4ccc([N+](=O)[O-])cc4)CC(=O)N(CC45CC6CC(CC(C6)C4)C5)[C@@H]3c3ccc(CO)cc32)cc1,0.522
20,COCCCNC(=O)[C@@]1(Sc2ccc(C)cc2)CC(=O)N(Cc2cc(C(F)(F)F)cc(C(F)(F)F)c2)[C@@H]1c1ccc(CO)cc1I,0.283
21,CN(C)CCCC[C@@H]1NC(=O)[C@@H]2C[C@H](C(=O)O)[C@H](c3ccc(O)cc3)N2C1=O,0.448
22,O=C1OCC=C[C@H]2OC34C=CCN(Cc5ccccc5)C(=O)[C@H]3N(CCO)C(=O)[C@@H]4[C@@H]12 (some centres not stated),0.252
23,C=C(C(=O)CC[C@H](OC(=O)c1ccccc1-c1ccccc1C(=O)O)c1ccc(CO)o1)C(C)C,0.239
24,C=C(COC)C(=O)CC[C@H](OC(=O)c1ccccc1-c1ccccc1C(=O)O)c1cccc(OCCO)c1,0.258
25,O=C(NCc1ccccc1)[C@@]1(Cc2ccccc2)COC(c2ccc(OCCCO)cc2)=N1,-0.649
26,CC(C)CN1C(=O)[C@@]2(Cc3ccccc31)c1ccccc1C(=O)N(C1CCCCC1)[C@H]2c1ccc(CO)cc1,-1.17
27,CC(=O)NCCCC[C@@H]1NC(=O)[C@@H]2C[C@H](C(=O)NCc3ccc(F)cc3)[C@H](c3cccc(OCCO)c3)N2C1=O,0.312
